# In paper PMC8384837, “Expanding the binding specificity for RNA recognition by a PUF domain”:
# Columns and labels:
# Experiment in all cases: yeast three-hybrid, YBZ-1, SC-Leu-His + 0.5 mM 3-AT, 4 days
# Conditions in all cases: tags: N-Gal4 AD-HA kept; label: inside an RPR1-promoter hybrid RNA with tandem MS2 sites; ssRNA
# PUM1 PUF domain R5-GRP = PUM1 PUF domain R5-GRP (Homo sapiens, UniProt Q14671 828-1176, C1007G;Q1011P)
# Outline: (§1)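 Pumilio-1 PUF domain libraries, randomized (NNK) at the three base-contacting residues of each repeat, were co-expressed with matching RNA elements from a centromeric plasmid in strain YBZ-1 (LexA–MS2 coat fusion, HIS3 reporter). Transformants were plated on SC-Leu (input) and SC-Leu-His + 0.5 mM 3-AT (selection) for four days, and repeat regions were PCR-amplified and Illumina-sequenced. The interaction score is the log2 change in variant frequency from input to selection, with pseudocount 1 where absent.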
# PUM1 PUF domain R3-CYF = PUM1 PUF domain R3-CYF (Homo sapiens, UniProt Q14671 828-1176, R936Y;Q939F)
# Sequence of PUM1 PUF domain R3-CYF (Q14671 828-1176 R936Y/Q939F): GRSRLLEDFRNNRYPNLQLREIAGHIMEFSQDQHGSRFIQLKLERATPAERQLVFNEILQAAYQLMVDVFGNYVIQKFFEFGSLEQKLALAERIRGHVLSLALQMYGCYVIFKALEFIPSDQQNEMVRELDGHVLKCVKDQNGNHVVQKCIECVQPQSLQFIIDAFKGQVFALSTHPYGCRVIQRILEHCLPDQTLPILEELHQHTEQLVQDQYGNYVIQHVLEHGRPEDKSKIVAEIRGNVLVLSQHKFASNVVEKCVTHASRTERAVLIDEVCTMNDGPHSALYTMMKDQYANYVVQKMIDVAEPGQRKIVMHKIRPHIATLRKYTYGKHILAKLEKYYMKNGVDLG
# Outline: as §1
# PUM1 PUF domain R8-RHP = PUM1 PUF domain R8-RHP (Homo sapiens, UniProt Q14671 828-1176, N1122R;Y1123H;Q1126P)
# Sequence of PUM1 PUF domain R8-RHP (Q14671 828-1176 N1122R/Y1123H/Q1126P): as the sequence (Q14671 828-1176 R936Y/Q939F) above, with Y109R, F112Q, N295R, Y296H, Q299P counted along it
# Outline: as §1
# PUM1 PUF domain R5-QVR = PUM1 PUF domain R5-QVR (Homo sapiens, UniProt Q14671 828-1176, C1007Q;R1008V;Q1011R)
# Sequence of PUM1 PUF domain R5-QVR (Q14671 828-1176 C1007Q/R1008V/Q1011R): as the sequence (Q14671 828-1176 R936Y/Q939F) above, with Y109R, F112Q, C180Q, R181V, Q184R counted along it
# Outline: as §1
# PUM1 PUF domain R1-SGR = PUM1 PUF domain R1-SGR (Homo sapiens, UniProt Q14671 828-1176, R864G;Q867R)
# Sequence of PUM1 PUF domain R1-SGR (Q14671 828-1176 R864G/Q867R): as the sequence (Q14671 828-1176 R936Y/Q939F) above, with R37G, Q40R, Y109R, F112Q counted along it
# Outline: as §1
# PUM1 PUF domain R4-CPC = PUM1 PUF domain R4-CPC (Homo sapiens, UniProt Q14671 828-1176, N971C;H972P;Q975C)
# Sequence of PUM1 PUF domain R4-CPC (Q14671 828-1176 N971C/H972P/Q975C): as the sequence (Q14671 828-1176 R936Y/Q939F) above, with Y109R, F112Q, N144C, H145P, Q148C counted along it
# Outline: as §1
# PUM1 PUF domain R4-CNC = PUM1 PUF domain R4-CNC (Homo sapiens, UniProt Q14671 828-1176, N971C;H972N;Q975C)
# Sequence of PUM1 PUF domain R4-CNC (Q14671 828-1176 N971C/H972N/Q975C): as the sequence (Q14671 828-1176 R936Y/Q939F) above, with Y109R, F112Q, N144C, H145N, Q148C counted along it
# Outline: as §1
# PUM1 PUF domain R3-FSG = PUM1 PUF domain R3-FSG (Homo sapiens, UniProt Q14671 828-1176, C935F;R936S;Q939G)
# Sequence of PUM1 PUF domain R3-FSG (Q14671 828-1176 C935F/R936S/Q939G): as the sequence (Q14671 828-1176 R936Y/Q939F) above, with C108F, Y109S, F112G counted along it
# Outline: as §1
# PUM1 PUF domain R7-HHP = PUM1 PUF domain R7-HHP (Homo sapiens, UniProt Q14671 828-1176, S1079H;N1080H;E1083P)
# Sequence of PUM1 PUF domain R7-HHP (Q14671 828-1176 S1079H/N1080H/E1083P): as the sequence (Q14671 828-1176 R936Y/Q939F) above, with Y109R, F112Q, S252H, N253H, E256P counted along it
# Outline: as §1
# PUM1 PUF domain R7-KRQ = PUM1 PUF domain R7-KRQ (Homo sapiens, UniProt Q14671 828-1176, S1079K;N1080R;E1083Q)
# Sequence of PUM1 PUF domain R7-KRQ (Q14671 828-1176 S1079K/N1080R/E1083Q): as the sequence (Q14671 828-1176 R936Y/Q939F) above, with Y109R, F112Q, S252K, N253R, E256Q counted along it
# Outline: as §1
# Sequence of PUM1 PUF domain R5-GRP (Q14671 828-1176 C1007G/Q1011P): as the sequence (Q14671 828-1176 R936Y/Q939F) above, with Y109R, F112Q, C180G, Q184P counted along it
sequence,measurement,setting,value
GGCUAGAACUAGUGGAUCCCCCGGCGCCCGGCGGCUCGAGCCCGGGUAAGUGUAAAUAGUCUGCAUGCCGCCGGGCGCCAUGCCUGCAGGUCGACUCUAGAAAACAUG,binding signal,PUM1 PUF domain R5-GRP,2.96 log2 enrichment (interaction score)
same,binding signal,PUM1 PUF domain R3-CYF,5.41 log2 enrichment (interaction score)
same,binding signal,PUM1 PUF domain R8-RHP,5.42 log2 enrichment (interaction score)
GGCUAGAACUAGUGGAUCCCCCGGCGCCCGGCGGCUCGAGCCCGGGUAAGUGUGAAUAGUCUGCAUGCCGCCGGGCGCCAUGCCUGCAGGUCGACUCUAGAAAACAUG,binding signal,PUM1 PUF domain R5-GRP,1.44 log2 enrichment (interaction score)
GGCUAGAACUAGUGGAUCCCCCGGCGCCCGGCGGCUCGAGCCCGGGUAAGUGUCAAUAGUCUGCAUGCCGCCGGGCGCCAUGCCUGCAGGUCGACUCUAGAAAACAUG,binding signal,PUM1 PUF domain R5-QVR,3.01 log2 enrichment (interaction score)
GGCUAGAACUAGUGGAUCCCCCGGCGCCCGGCGGCUCGAGCCCGGGUAAGUGUAAAUCGUCUGCAUGCCGCCGGGCGCCAUGCCUGCAGGUCGACUCUAGAAAACAUG,binding signal,PUM1 PUF domain R1-SGR,3.72 log2 enrichment (interaction score)
GGCUAGAACUAGUGGAUCCCCCGGCGCCCGGCGGCUCGAGCCCGGGUAAGUGUACAUAGUCUGCAUGCCGCCGGGCGCCAUGCCUGCAGGUCGACUCUAGAAAACAUG,binding signal,PUM1 PUF domain R4-CPC,2.9 log2 enrichment (interaction score)
GGCUAGAACUAGUGGAUCCCCCGGCGCCCGGCGGCUCGAGCCCGGGUAAGUGUAUAUAGUCUGCAUGCCGCCGGGCGCCAUGCCUGCAGGUCGACUCUAGAAAACAUG,binding signal,PUM1 PUF domain R4-CNC,3.13 log2 enrichment (interaction score)
GGCUAGAACUAGUGGAUCCCCCGGCGCCCGGCGGCUCGAGCCCGGGUAAGUGUAAGUAGUCUGCAUGCCGCCGGGCGCCAUGCCUGCAGGUCGACUCUAGAAAACAUG,binding signal,PUM1 PUF domain R3-FSG,3.59 log2 enrichment (interaction score)
GGCUAGAACUAGUGGAUCCCCCGGCGCCCGGCGGCUCGAGCCCGGGUAAGCGUAAAUAGUCUGCAUGCCGCCGGGCGCCAUGCCUGCAGGUCGACUCUAGAAAACAUG,binding signal,PUM1 PUF domain R8-RHP,5.5 log2 enrichment (interaction score)
GGCUAGAACUAGUGGAUCCCCCGGCGCCCGGCGGCUCGAGCCCGGGUAAGUGUUAAUAGUCUGCAUGCCGCCGGGCGCCAUGCCUGCAGGUCGACUCUAGAAAACAUG,binding signal,PUM1 PUF domain R5-GRP,0.43 log2 enrichment (interaction score)
GGCUAGAACUAGUGGAUCCCCCGGCGCCCGGCGGCUCGAGCCCGGGUAAGUAUAAAUAGUCUGCAUGCCGCCGGGCGCCAUGCCUGCAGGUCGACUCUAGAAAACAUG,binding signal,PUM1 PUF domain R7-HHP,2.33 log2 enrichment (interaction score)
GGCUAGAACUAGUGGAUCCCCCGGCGCCCGGCGGCUCGAGCCCGGGUAAGUCUAAAUAGUCUGCAUGCCGCCGGGCGCCAUGCCUGCAGGUCGACUCUAGAAAACAUG,binding signal,PUM1 PUF domain R7-KRQ,2.89 log2 enrichment (interaction score)
same,binding signal,PUM1 PUF domain R7-HHP,2.54 log2 enrichment (interaction score)
